# Key:
# Test in all cases: DAPPL (digital affinity profiling via proximity ligation, sequencing); 10 mM Tris-HCl pH 7.5, 50 mM NaCl, 1 mM DTT, 4% glycerol, room temperature, 30 min; GST-TFs on glutathione beads, 16-mer random dsDNA library, 0.1% formaldehyde crosslink after washing; high values mean tight binding
# Details in all cases: protein: recombinant; tags: N-terminal GST; dsDNA, one strand shown
# [1] = target: T1, ERF (Homo sapiens, UniProt P50548 1-548)
# T1 sequence: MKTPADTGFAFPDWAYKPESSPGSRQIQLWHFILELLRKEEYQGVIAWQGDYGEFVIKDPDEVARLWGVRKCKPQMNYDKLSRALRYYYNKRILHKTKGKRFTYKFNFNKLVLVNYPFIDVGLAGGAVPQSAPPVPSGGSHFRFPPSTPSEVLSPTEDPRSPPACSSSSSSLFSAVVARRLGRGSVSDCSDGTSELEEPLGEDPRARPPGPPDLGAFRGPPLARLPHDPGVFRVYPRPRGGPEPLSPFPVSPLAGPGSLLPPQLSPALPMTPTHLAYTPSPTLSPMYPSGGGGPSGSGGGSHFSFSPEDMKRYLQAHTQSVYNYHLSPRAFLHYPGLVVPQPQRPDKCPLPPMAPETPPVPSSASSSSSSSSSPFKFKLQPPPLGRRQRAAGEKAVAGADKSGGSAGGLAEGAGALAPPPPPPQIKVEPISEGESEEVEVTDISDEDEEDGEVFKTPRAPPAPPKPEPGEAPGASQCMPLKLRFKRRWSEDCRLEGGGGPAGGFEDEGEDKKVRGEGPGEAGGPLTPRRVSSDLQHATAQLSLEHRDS
# Summary of the method: (§1)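 Sequencing on an Illumina NextSeq500 followed washing, crosslinking with 0.1% formaldehyde, proximity ligation (BsaI/T4 ligase, 1 h, 37 °C) and PCR amplification of pools that had been incubated for 30 min at room temperature with 200 nmole of a random double-stranded 16-mer DNA library in Tris/NaCl/DTT/glycerol buffer. Each pool held DNA-barcoded human transcription factors, expressed in yeast as GST fusions and captured on glutathione beads, plus a tag-only sample. Binding signal is a hexamer's read frequency for a factor divided by its frequency in the tag-only sample.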
# [2] = target: T2, ETV3L (Homo sapiens, UniProt Q6ZN32 1-361)
# T2 sequence: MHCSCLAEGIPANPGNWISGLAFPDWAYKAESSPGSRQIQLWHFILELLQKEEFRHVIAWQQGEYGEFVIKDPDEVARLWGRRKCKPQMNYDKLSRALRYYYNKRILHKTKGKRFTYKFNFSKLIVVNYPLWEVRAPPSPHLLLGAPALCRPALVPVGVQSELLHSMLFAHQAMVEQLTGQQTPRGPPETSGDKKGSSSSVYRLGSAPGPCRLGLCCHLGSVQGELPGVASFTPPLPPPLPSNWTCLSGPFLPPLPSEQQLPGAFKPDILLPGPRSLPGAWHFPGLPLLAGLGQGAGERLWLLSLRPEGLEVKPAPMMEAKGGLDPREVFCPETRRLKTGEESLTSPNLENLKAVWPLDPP
# Summary of the method: as §1
# [3] = target: T3, ETS2 (Homo sapiens, UniProt P15036 1-469)
# T3 sequence: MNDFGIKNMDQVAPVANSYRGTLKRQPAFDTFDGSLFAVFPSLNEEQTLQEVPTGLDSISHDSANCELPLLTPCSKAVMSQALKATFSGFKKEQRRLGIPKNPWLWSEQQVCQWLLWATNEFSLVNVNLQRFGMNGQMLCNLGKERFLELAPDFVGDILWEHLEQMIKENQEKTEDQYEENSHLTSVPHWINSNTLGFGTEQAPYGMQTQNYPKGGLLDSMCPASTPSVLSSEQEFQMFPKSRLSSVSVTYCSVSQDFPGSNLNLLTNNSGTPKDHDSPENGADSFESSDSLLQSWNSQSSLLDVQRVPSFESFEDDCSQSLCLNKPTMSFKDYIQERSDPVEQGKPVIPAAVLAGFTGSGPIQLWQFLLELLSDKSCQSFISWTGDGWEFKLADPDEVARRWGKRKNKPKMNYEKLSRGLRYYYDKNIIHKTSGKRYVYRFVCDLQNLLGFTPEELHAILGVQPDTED
# Summary of the method: as §1
# [4] = target: T4, SPDEF (Homo sapiens, UniProt O95238 1-335)
# T4 sequence: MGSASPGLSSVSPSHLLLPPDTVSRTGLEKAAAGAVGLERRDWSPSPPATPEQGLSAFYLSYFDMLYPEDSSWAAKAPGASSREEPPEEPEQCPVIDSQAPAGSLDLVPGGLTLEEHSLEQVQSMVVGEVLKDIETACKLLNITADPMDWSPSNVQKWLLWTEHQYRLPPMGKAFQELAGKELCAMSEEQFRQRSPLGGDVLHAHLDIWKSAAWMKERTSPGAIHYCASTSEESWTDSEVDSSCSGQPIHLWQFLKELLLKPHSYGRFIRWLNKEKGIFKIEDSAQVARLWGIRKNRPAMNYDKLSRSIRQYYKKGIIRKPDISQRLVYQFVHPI
# Summary of the method: as §1
# [5] = target: T5, ETV7 (Homo sapiens, UniProt Q9Y603 1-341)
# T5 sequence: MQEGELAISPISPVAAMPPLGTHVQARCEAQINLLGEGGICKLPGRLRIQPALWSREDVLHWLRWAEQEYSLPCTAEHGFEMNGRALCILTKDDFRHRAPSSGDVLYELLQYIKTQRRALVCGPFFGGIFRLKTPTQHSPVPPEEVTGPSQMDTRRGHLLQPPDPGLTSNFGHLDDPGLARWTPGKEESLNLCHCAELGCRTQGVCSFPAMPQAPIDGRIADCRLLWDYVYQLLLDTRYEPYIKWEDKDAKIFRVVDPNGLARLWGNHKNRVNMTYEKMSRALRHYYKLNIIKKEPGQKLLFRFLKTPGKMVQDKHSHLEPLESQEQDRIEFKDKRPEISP
# Summary of the method: as §1
# [6] = target: T6, ELF5 (Homo sapiens, UniProt Q9UKW6-2 1-255)
# T6 sequence: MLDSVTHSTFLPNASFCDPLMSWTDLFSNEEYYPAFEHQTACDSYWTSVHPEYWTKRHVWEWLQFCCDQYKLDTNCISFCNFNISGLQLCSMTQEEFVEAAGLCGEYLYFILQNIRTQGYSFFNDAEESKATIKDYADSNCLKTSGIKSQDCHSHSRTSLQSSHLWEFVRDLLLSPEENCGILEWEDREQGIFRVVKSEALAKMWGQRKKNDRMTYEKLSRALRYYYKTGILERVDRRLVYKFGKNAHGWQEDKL
# Summary of the method: as §1
# [7] = target: T7, ETV3 (Homo sapiens, UniProt P41162-2 1-143)
# T7 sequence: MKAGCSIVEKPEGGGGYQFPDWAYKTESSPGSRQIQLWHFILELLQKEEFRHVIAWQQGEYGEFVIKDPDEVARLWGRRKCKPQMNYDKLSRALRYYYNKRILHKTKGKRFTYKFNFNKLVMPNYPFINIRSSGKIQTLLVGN
# Summary of the method: as §1
# [8] = target: ETV6 (Homo sapiens, UniProt P41212 1-452)
# ETV6, sequence (P41212 whole entry): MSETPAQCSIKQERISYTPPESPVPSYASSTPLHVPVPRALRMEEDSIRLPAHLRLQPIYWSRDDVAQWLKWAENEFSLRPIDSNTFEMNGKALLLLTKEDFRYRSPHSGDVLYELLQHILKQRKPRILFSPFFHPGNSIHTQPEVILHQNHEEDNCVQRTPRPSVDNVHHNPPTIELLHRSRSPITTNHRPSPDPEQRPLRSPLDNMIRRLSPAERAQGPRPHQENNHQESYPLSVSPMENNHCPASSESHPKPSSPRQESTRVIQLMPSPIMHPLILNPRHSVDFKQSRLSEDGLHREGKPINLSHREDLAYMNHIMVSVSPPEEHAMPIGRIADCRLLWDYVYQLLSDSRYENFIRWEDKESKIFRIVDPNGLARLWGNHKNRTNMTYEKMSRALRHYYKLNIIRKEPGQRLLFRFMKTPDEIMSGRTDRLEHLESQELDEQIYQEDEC
# Summary of the method: as §1
Sequence,binding signal [1],binding signal [2],binding signal [3],binding signal [4],binding signal [5],binding signal [6],binding signal [7],binding signal [8]
TATAAG,"1.2 fold enrichment (6-mer frequency, TF over GST control)","1.21 fold enrichment (6-mer frequency, TF over GST control)","1.17 fold enrichment (6-mer frequency, TF over GST control)","1.2 fold enrichment (6-mer frequency, TF over GST control)","1.18 fold enrichment (6-mer frequency, TF over GST control)","1.16 fold enrichment (6-mer frequency, TF over GST control)","1.15 fold enrichment (6-mer frequency, TF over GST control)","1.19 fold enrichment (6-mer frequency, TF over GST control)"
CACGAC,"1.22 fold enrichment (6-mer frequency, TF over GST control)","1.26 fold enrichment (6-mer frequency, TF over GST control)","1.24 fold enrichment (6-mer frequency, TF over GST control)","1.19 fold enrichment (6-mer frequency, TF over GST control)","1.34 fold enrichment (6-mer frequency, TF over GST control)","1.24 fold enrichment (6-mer frequency, TF over GST control)","1.15 fold enrichment (6-mer frequency, TF over GST control)","1.24 fold enrichment (6-mer frequency, TF over GST control)"
TAATGA,"1.26 fold enrichment (6-mer frequency, TF over GST control)","1.24 fold enrichment (6-mer frequency, TF over GST control)","1.2 fold enrichment (6-mer frequency, TF over GST control)","1.11 fold enrichment (6-mer frequency, TF over GST control)","1.18 fold enrichment (6-mer frequency, TF over GST control)","1.12 fold enrichment (6-mer frequency, TF over GST control)","1.1 fold enrichment (6-mer frequency, TF over GST control)","1.21 fold enrichment (6-mer frequency, TF over GST control)"
CCTGTA,"1.24 fold enrichment (6-mer frequency, TF over GST control)","1.22 fold enrichment (6-mer frequency, TF over GST control)","1.15 fold enrichment (6-mer frequency, TF over GST control)","1.36 fold enrichment (6-mer frequency, TF over GST control)","1.21 fold enrichment (6-mer frequency, TF over GST control)","1.43 fold enrichment (6-mer frequency, TF over GST control)","1.35 fold enrichment (6-mer frequency, TF over GST control)","1.18 fold enrichment (6-mer frequency, TF over GST control)"
TTGCAG,"1.24 fold enrichment (6-mer frequency, TF over GST control)","1.11 fold enrichment (6-mer frequency, TF over GST control)","1.19 fold enrichment (6-mer frequency, TF over GST control)","1.14 fold enrichment (6-mer frequency, TF over GST control)","1.13 fold enrichment (6-mer frequency, TF over GST control)","1.08 fold enrichment (6-mer frequency, TF over GST control)","1.1 fold enrichment (6-mer frequency, TF over GST control)","1.12 fold enrichment (6-mer frequency, TF over GST control)"
ACCGCC,"1.21 fold enrichment (6-mer frequency, TF over GST control)","1.25 fold enrichment (6-mer frequency, TF over GST control)","1.24 fold enrichment (6-mer frequency, TF over GST control)","1.29 fold enrichment (6-mer frequency, TF over GST control)","1.21 fold enrichment (6-mer frequency, TF over GST control)","1.23 fold enrichment (6-mer frequency, TF over GST control)","1.44 fold enrichment (6-mer frequency, TF over GST control)","1.26 fold enrichment (6-mer frequency, TF over GST control)"
TAACTC,"1.29 fold enrichment (6-mer frequency, TF over GST control)","1.12 fold enrichment (6-mer frequency, TF over GST control)","1.25 fold enrichment (6-mer frequency, TF over GST control)","1.23 fold enrichment (6-mer frequency, TF over GST control)","1.22 fold enrichment (6-mer frequency, TF over GST control)","1.16 fold enrichment (6-mer frequency, TF over GST control)","1.25 fold enrichment (6-mer frequency, TF over GST control)","1.3 fold enrichment (6-mer frequency, TF over GST control)"
TTACGA,"1.06 fold enrichment (6-mer frequency, TF over GST control)","1.18 fold enrichment (6-mer frequency, TF over GST control)","1.14 fold enrichment (6-mer frequency, TF over GST control)","1.1 fold enrichment (6-mer frequency, TF over GST control)","1.1 fold enrichment (6-mer frequency, TF over GST control)","1.08 fold enrichment (6-mer frequency, TF over GST control)","1.1 fold enrichment (6-mer frequency, TF over GST control)","1.21 fold enrichment (6-mer frequency, TF over GST control)"

# Reference: PMC7862700, “An all-to-all approach to the identification of sequence-specific readers for epigenetic DNA modifications on cytosine”
